Assay outcomes (PubChem)
uPA surface inh – inhibitors of cell surface uPA generation; cell surface uPA generation assay, qHTS; 330,000 tested, 0.31% active; Potency, µM (doses to about 38.3 µM), for inactives: at the top dose activity change, negative = inhibition, actives largely listed as inhibitors; active means well fitted inhibition curve with a large enough effect; inconclusive means small, poorly fitted or top-dose-only effect; inactive means no such curve, though single readings can be large or run the other way; tested in mouse RAW 264.7 cells; further: on the % scale 0 is the no-effect control and ±100 the full control effect; nearly all actives have a fitted effect of over 55% in size
ELG1 genotox – genotoxicity induction in ELG1-luciferase HEK293T cells; HEK293T ELG1-luciferase reporter, luminescence, 16 h; Potency, µM (highest dose often 46 µM), for inactives: at the highest dose activity change, positive = activation, actives largely listed as activators; 330,000 tested, 1.3% active; further: % of control where 0% means no effect; nearly all actives have a fitted effect of over 60% in size
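HEK293T cells expressing luciferase-tagged ELG1 were exposed to compound or DMSO vehicle for 16 hr at 37 °C and 5% CO2. Luciferase activity was then measured with ONE-Glo after 30 min at room temperature.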
Rab9 prom act – activators of Rab9 promoter; AID 485297; Huh7 Rab9 promoter-luciferase reporter, luminescence, 24 h; Potency, µM (series often up to 9.22 µM), for inactives: at the top dose activation, negative = inhibition, hits mostly activators; 320,000 tested, 2.8% active; further: % of control where 0% means no effect; nearly all actives have a fitted effect of over 60% in size
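Huh7 cells stably carrying a Rab9 promoter-luciferase reporter, 1500 cells per well in OP-MEM I with 10% FBS, treated with compound 24 hours at 37C. Luciferase activity read by luminescence after 10 minutes with Amplite reagent.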
NPC1 prom act – NPC1 promoter activation; Huh7 NPC1 promoter luciferase reporter, 24 h; Potency, µM (doses to about 9.22 µM), without a hit: at the top dose activation, hits mostly activators; 320,000 tested, 2.4% active; further: % of control where 0% means no effect; nearly all actives have a fitted effect of over 60% in size
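Luminescence read-out of NPC1 promoter-driven luciferase in stably transfected Huh7 cells; compounds delivered in DMSO and left 24 h at 37C, 5% CO2, qHTS titration format.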
FLuc modulator – inhibits or activates purified firefly luciferase, miR-21 counter-screen; Potency, µM (highest dose often 57.5 µM), for inactives: at the highest dose activity change, negative = inhibition, hits mostly inhibitors; purified FLuc, Km substrates, luminescence inhibition; P08659; 360,000 tested, 6.9% active;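 further: plate controls were vehicle for no effect and reference inhibitor for full effect; nearly all actives have a fitted effect of over 55% in size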
Target sequence (P08659 whole entry, looked up): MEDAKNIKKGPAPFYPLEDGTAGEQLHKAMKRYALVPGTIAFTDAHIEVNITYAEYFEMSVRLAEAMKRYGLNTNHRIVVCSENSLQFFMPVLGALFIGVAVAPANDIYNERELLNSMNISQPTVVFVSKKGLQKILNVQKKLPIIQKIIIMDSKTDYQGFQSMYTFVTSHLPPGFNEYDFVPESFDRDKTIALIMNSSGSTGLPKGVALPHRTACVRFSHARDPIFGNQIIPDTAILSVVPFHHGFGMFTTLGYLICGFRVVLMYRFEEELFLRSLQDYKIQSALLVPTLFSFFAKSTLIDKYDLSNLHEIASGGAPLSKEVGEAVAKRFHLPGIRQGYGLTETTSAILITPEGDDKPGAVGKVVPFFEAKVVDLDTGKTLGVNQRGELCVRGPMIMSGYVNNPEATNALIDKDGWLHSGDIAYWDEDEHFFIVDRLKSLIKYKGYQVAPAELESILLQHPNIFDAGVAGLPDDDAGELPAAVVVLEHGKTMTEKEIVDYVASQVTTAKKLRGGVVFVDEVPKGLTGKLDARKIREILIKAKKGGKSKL
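Purified P. pyralis luciferase, 10 nM final, with Km-level 10 uM D-luciferin and 10 uM ATP in 50 mM Tris acetate pH 7.5, 10 mM Mg acetate, 0.01% Tween-20, 0.05% BSA; 6-point qHTS titration about 60 µM downward; luminescence read.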
SMN2 splice enh – SMN2 splice variant enhancement | HEK293 SMN2-luciferase splicing reporter, luminescence, 30-36 h | Potency, µM (doses to about 46.1 µM), inactives show top-dose activity change, positive = activation, usual class: activators | 210,000 tested, 2.8% active | AID 1458; further: % of control where 0% means no effect; nearly all actives have a fitted effect of over 55% in size
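HEK293 cells carry an SMN2 […]–luciferase reporter in which exon 7 inclusion puts luciferase in frame. Cells were plated 10-12 h before compound addition, then incubated 30-36 h at 37C. ONE-Glo luminescence was read; sodium butyrate at 4.5 mM final served as control.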
Numbers without * were called inactive; ? = inconclusive; nt = no result given; [ ] = remark or other dose. An excerpt weighted towards active compounds, which were near 7.3% of everything screened. Unless noted, the call rests on the fitted dose curve; in most records, active means well fitted curve in the direction sought with a large enough effect; inconclusive means small, poorly fitted or top-dose-only effect, or another doubt; inactive means no such curve, though single readings can be large; an effect the other way counts as inactive or inconclusive. Potency means the concentration at half of the fitted maximal effect.

SMILES	uPA surface inh	ELG1 genotox	Rab9 prom act	NPC1 prom act	FLuc modulator	SMN2 splice enh
Cc1oc(-c2ccc(Cl)cc2)nc1Cn1c(=O)cc(C)c2c(C)nn(-c3ccccc3)c21	nt	nt	nt	nt	-1%	nt
CC(Sc1nnc(-c2ccccc2F)o1)C(=O)Nc1ccc(N2CCOCC2)cc1 (centres undefined)	-7%	9%	29%	8%	-14%	nt
Cc1ccc(C(CC(=O)Nc2ccc(F)c(Cl)c2)N2Cc3ccccc3C2=O)cc1 (centres undefined)	nt	nt	nt	nt	0%	nt
CC(C)OC(=O)c1sc2nc(-c3ccccc3)ccc2c1N	nt	?	0.45µM*	0.32µM*	0.3µM*	-31%
CCOC(=O)CCCn1ncn2c(cc3occc32)c1=O	0%	21µM*	26%	18%	?	-2%
Cc1ccc(C(=O)NC2CCCCCCC2)c(Cl)c1	?	1.5µM*	0.32µM*	0.32µM*	0.76µM*	nt
O=C(N/N=C/c1ccc2c(c1)OCCO2)c1ccncc1	2%	7%	-2%	-2%	9.5µM*	nt
Clc1ccc(-c2noc(CCCc3ccccc3)n2)cc1	2%	?	8%	6%	27µM*	5%
CC(C)(C)c1ccc(/C=N/Nc2ccc(C(=O)O)cc2)cc1	9%	?	-16%	-19%	0.19µM*	-91%[1.84 µM]
COc1cccc(-c2nc(-c3ccncc3)no2)c1	-3%	?	1.4µM*	2.8µM*	5.4µM*	nt
CN(C(=O)c1ccco1)c1nc(-c2ccc(Cl)cc2)cs1	0%	14%	3.2µM*	?	6µM*	nt
S=C(Nc1ccc2c(c1)OCO2)N1CCN(Cc2ccco2)CC1	4.5µM*	15%	?	?	1.3µM*	nt
Cc1ccc(C)c(N2CCN(S(=O)(=O)c3cnc(N)nc3)CC2)c1	nt	nt	nt	nt	-5%	nt
CCOC(=O)c1cc2c(=O)n3ccccc3nc2n(CC2CCCO2)c1=NC(=O)c1ccc(F)cc1 (centres undefined)	nt	nt	nt	nt	0%	5%
Cc1ccc(NC(=O)CCc2c(C)nn(-c3ccc(N4CCOCC4)nn3)c2C)cc1F	-3%	12%	?	?	13µM*	nt
O=C(CSc1ccccc1)Nc1nccs1	1%	7%	?	14%	-16%	17%
Cc1cccc(CNc2ncnc3ccc(-c4cccc(C)c4)cc23)c1	nt	nt	-1%	2%	-4%	nt
O=S(=O)(c1cccc(-c2nnc(SCc3nc4ccccc4s3)o2)c1)N1CCOCC1	-6%	6%	?	?	19µM*	0%
CC1SCC(=NOCc2ccccc2)CS1 (centres undefined)	0%	?	?	?	19µM*	nt
Cc1cc(OCc2cc(C(=O)N(C)CCc3cnn(C)c3)no2)cc(C)c1Cl	-1%	?	3.2µM*	2.8µM*	8.5µM*	nt
COc1ccc2[nH]c(C(=O)NCc3ccccc3)cc2c1	1%	-8%	1%	-3%	-19%	nt
O=C(NNc1c2ccccc2nc2ccccc12)c1ccccc1Cl	-17%	4%	-5%	-1%	2%	nt
O=C(/C=C/Nc1ccc(F)cc1)c1ccc(Br)cc1	-13%	?	1.4µM*	2µM*	2.1µM*	13µM*
CCCC(=O)Nc1nn(CC)c2nc3ccc(C)cc3cc12	-5%	-1%	7%	24%	-5%	nt
O=S(=O)(NCc1cccc(Br)c1)c1ccc(-c2cc(C(F)(F)F)on2)s1	nt	nt	nt	nt	-1%	nt
SMILES	uPA surface inh	ELG1 genotox	Rab9 prom act	NPC1 prom act	FLuc modulator	SMN2 splice enh
COc1cc(OC)cc(C(=O)N2CCN(C(=O)c3ccc(OC)c(OC)c3)CC2)c1	-2%	0%	3%	-3%	3%	-1%
CCc1ccc(NC(=O)N2CCC(c3ccccc3)C2)cc1 (centres undefined)	0%	?	0.89µM*	1.1µM*	6.7µM*	25µM*
CCc1ccc(-c2nn[nH]n2)cc1	-14%	9%	20%	2%	13µM*	6%
O=C(NCCc1ccc(F)cc1)c1cc2ccccc2oc1=O	8%	26%	-1%	-5%	-3%	nt
O=C(/C=C/c1ccco1)Nc1sc2c(c1C(=O)O)CCC2	nt	2%	?	3.5µM*	13µM*	28µM*
CC(C)(C)C(=O)N1N=C(c2ccc(NS(C)(=O)=O)cc2)CC1c1cccs1 (centres undefined)	4%	2%	4%	-1%	?	-7%
Nc1nc(-c2ccc3c(c2)CCCC3)c(CC(=O)O)s1	-1%	-1%	4%	-1%	24µM*	nt
CCCN(CCC)CCCNC(=O)c1cc2c(=O)oc3ccc(C)cc3c2s1	nt	nt	nt	nt	1%	15%
c1ccc2c(c1)Cn1nc(Cc3nc4c(s3)CCCC4)nc1-2	-7%	?	?	6%	17µM*	?
CN=c1scc(-c2ccccc2F)n1/N=C/c1ccc[nH]1	-10%	-17%	-30%	-41%	0.027µM*	-110%
CC(=O)c1sc(Nc2cccc(C)c2)nc1C	-5%	?	?	20%	21µM*	?
COc1ccc(N2C(=O)CC(c3ccc(OC(C)C)cc3)C2=O)cc1 (centres undefined)	1%	-2%	0%	0%	-1%	-10%
CC(C)(C)OC(=O)N1CCC(N2CCN(Cc3ccccc3)C(=O)C2=O)CC1	nt	nt	nt	nt	1%	nt
CCc1ccc(C(=O)NNC(=O)CN2C(=O)NC3(CCCC3)C2=O)cc1	-10%	5%	0%	-4%	15µM*	nt
Fc1cc(F)c2nc(Nc3nc4cc5c(cc4s3)OCO5)sc2c1	4%	?	?	?	?	18µM*
CCc1ccc(C2CC(c3ccco3)=NN2S(C)(=O)=O)cc1 (centres undefined)	-6%	?	0.32µM*	0.45µM*	1.3µM*	0.5µM*
O=C(Nc1cccc(-c2cnc3ccccc3n2)c1)c1cccc(NC(=O)c2ccco2)c1	nt	-6%	3%	2%	11µM*	?
CCN(CC)c1ccc(-c2nn3c(-c4ccccc4OC)nnc3s2)cc1	-8%	-17%	-20%	-18%	19µM*	-41%
COc1ccc(NCC(=O)N/N=C(\C)c2cc3ccccc3o2)cc1	-6%	-3%	-3%	9%	17µM*	2%
